Source: PubChem BioAssay AID1159580 (chemical genetic matrix, 2015)
The campaign covered roughly 5,500 compounds. About 2,000 (36%) were called active. Inconclusive results (about 18%) are left out. The list shows a part of the results. A number with no mark means an inactive call. Rule as the data show it: active = normalized growth mostly below about 0.91 (no sharp cut-off); inconclusive = no clear call, values can overlap the other calls; inactive = mostly above about 0.92.

Assay: chemical genetic growth profiling, strain panel (AID 1159580);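 also: tested at 20 µM; growth read once vehicle control cultures reached saturation at 30 °C; 1 = growth at the plate median or of vehicle wells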
Settings: S. cerevisiae deletion strains, growth OD
[1] = locus YAL013W, strain DEP1, stronger effect = lower value
[2] = locus YAL040C, strain CLN3, stronger effect = lower value
[3] = locus YCL061C, strain MRC1 (second series), stronger effect = lower value
[4] = locus YER002W, strain NOP16, stronger effect = lower value
[5] = locus YNL153C, strain GIM3, stronger effect = lower value
[6] = locus YNL175C, strain NOP13, stronger effect = lower value
[7] = locus YNL197C, strain WHI3, stronger effect = lower value
[8] = locus YNL224C, strain SQS1, stronger effect = lower value
[9] = locus YOR083W, strain WHI5 (second series), stronger effect = lower value

## c1cnc2c(c1)ccc1cccnc12
[1]
  normalized growth: 0.0762 (active)
[2]
  normalized growth: 1.07
[3]
  normalized growth: 0.0542 (active)
Locus YDR363W, strain ESC2, stronger effect = lower value
  normalized growth: 0.0973 (active)
[4]
  normalized growth: 0.0834 (active)
Locus YGR078C, strain PAC10, stronger effect = lower value
  normalized growth: 0.109 (active)
Locus YJR075W, strain HOC1, stronger effect = lower value
  normalized growth: 0.0769 (active)
[5]
  normalized growth: 0.103 (active)
[6]
  normalized growth: 0.0953 (active)
[7]
  normalized growth: 0.0905 (active)
[8]
  normalized growth: 0.123 (active)
Locus YNL322C, strain KRE1, stronger effect = lower value
  normalized growth: 0.0666 (active)
[9]
  normalized growth: 0.0868 (active)

## Oc1ccccc1O
[1]
  normalized growth: 0.966
[2]
  normalized growth: 0.983
[3]
  normalized growth: 0.971
[4]
  normalized growth: 1
Locus YGR229C, strain SMI1, stronger effect = lower value
  normalized growth: 0.904
[5]
  normalized growth: 1.03
[6]
  normalized growth: 1.02
[7]
  normalized growth: 1.02
[8]
  normalized growth: 0.999
[9]
  normalized growth: 1.03
